# Test results published in PubChem BioAssay AID720597 (Broad Institute, 2013).
# Measured potencies and affinities stand elsewhere. Values without a mark were called inactive.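 How the source made its calls: active means fitted half-maximal dose no more than twice the top valid tested dose, for compounds that lower signal; inconclusive means fit invalid, or curve flat with activity between -70 and -30; inactive means potency past limit, curve flat within ±30, or signal increasing.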
# Biological target: NAD-dependent protein deacylase sirtuin-5, mitochondrial (Homo sapiens) (UniProt Q9NXA8)
# Assay: blockers of sirtuin-5 peptide desuccinylation – biochemical, fluorescence imaging, cherry-pick, set 6, dose response (AID 720597);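 further: lower AMC signal can also come from blocking the trypsin step; 0% = median of neutral control wells and -100% = median of positive control wells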
# Settings: Purified SirT5, succinyl-peptide-AMC/trypsin fluorescence; series mostly up to 15 µM; activity change, negative = inhibition: at the top concentration
# Sequence of NAD-dependent protein deacylase sirtuin-5, mitochondrial (Homo sapiens) (Q9NXA8 whole entry, looked up): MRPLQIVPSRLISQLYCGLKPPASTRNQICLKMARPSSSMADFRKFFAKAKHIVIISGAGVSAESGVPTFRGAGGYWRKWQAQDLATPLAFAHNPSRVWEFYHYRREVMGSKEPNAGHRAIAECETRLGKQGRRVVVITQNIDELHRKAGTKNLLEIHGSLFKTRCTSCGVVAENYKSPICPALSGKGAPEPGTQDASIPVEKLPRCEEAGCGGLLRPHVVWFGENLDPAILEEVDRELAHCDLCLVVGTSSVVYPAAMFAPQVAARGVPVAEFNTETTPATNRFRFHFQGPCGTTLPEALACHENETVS
row,Structure (SMILES),"activity change, negative = inhibition"
1,COc1ccccc1S(=O)(=O)N(C)C[C@H]1Oc2cc(C#CCC(C)C)ccc2S(=O)(=O)N([C@H](C)CO)C[C@@H]1C,-10.2%
2,C[C@H]1CN([C@@H](C)CO)C(=O)c2c(c3ccccc3n2C)-c2ccccc2CO[C@H]1CN(C)Cc1cccc2c1OCCCO2,0.028%
3,COc1ccc(S(=O)(=O)N(C)C[C@H]2Oc3cc(C#CC4CC4)ccc3S(=O)(=O)N([C@@H](C)CO)C[C@H]2C)cc1,5.85%
4,COc1ccc(NC(=O)N(C)C[C@@H]2Oc3cc(C#CCC(C)C)ccc3S(=O)(=O)N([C@H](C)CO)C[C@H]2C)cc1,13.2%
5,C[C@@H]1CN([C@@H](C)CO)S(=O)(=O)c2ccc(/C=C/c3ccccc3)cc2O[C@H]1CN(C)C(=O)c1ccc2c(c1)OCO2,-8.88%
6,O=C(NCC[C@@H]1CC[C@@H](NC(=O)C2CC2)[C@H](CO)O1)c1cc(Cl)cc(Cl)c1,19.4%
7,COc1ccc(NC(=O)N(C)C[C@@H]2Oc3cc(C#CCC(C)C)ccc3S(=O)(=O)N([C@H](C)CO)C[C@@H]2C)cc1,16.5%
8,O=C(c1cnccn1)N1CC(=O)N2[C@H](CO)[C@@H](c3ccc(C4=CCCCC4)cc3)[C@@H]2C1,-5.88%
9,C[C@H](CO)N1C[C@H](C)[C@H](CN(C)Cc2ccc(Oc3ccccc3)cc2)Oc2ccc(NC(=O)CCCCCC(=O)Nc3ccccc3N)cc2CC1=O,-15.1%
10,CS(=O)(=O)Nc1ccc2c(c1)[C@H]1C[C@@H](CC(=O)NCCc3ccccc3)O[C@@H](CO)[C@H]1O2,-16.6%
11,O=C(CCN1CCCCC1)N[C@H]1CC[C@@H](CC(=O)N2CCC(Cc3ccccc3)CC2)O[C@@H]1CO,-14.1%
12,O=C(C[C@H]1CC[C@H]2[C@@H](COC[C@@H](O)CN2C(=O)c2ccncc2)O1)Nc1ccc(-c2ccccc2)cc1,-9.41%
13,C[C@H]1CN([C@@H](C)CO)C(=O)c2cc(NC(=O)Nc3ccc(C(F)(F)F)cc3)ccc2O[C@H]1CN(C)S(=O)(=O)c1ccc(Cl)cc1,-4.25%
14,COc1ccc(NC(=O)Nc2ccc3c(c2)C(=O)N([C@@H](C)CO)C[C@@H](C)[C@H](CN(C)C(=O)Nc2cccc4ccccc24)OCCCC[C@H](C)O3)cc1,-3.45%
15,Cc1ccc(S(=O)(=O)Nc2ccc3c(c2)C(=O)N([C@H](C)CO)C[C@@H](C)[C@H](CN(C)C(=O)Nc2ccc(F)cc2)OCCCC[C@H](C)O3)cc1,-3.75%
16,C[C@H]1CN([C@@H](C)CO)C(=O)Cc2cc(NS(=O)(=O)c3ccc(Cl)cc3)ccc2O[C@@H]1CN(C)Cc1ccc(Oc2ccccc2)cc1,-28%
17,O=C(NCC[C@H]1CC[C@@H](NS(=O)(=O)c2cccc(F)c2)[C@@H](CO)O1)C1CCOCC1,6.94%
18,COCC#Cc1ccc2c(c1)O[C@@H](CN(C)CC1CCCC1)[C@H](C)CN([C@@H](C)CO)S2(=O)=O,15.1%
19,C[C@@H]1CN([C@H](C)CO)C(=O)c2cc(NS(=O)(=O)c3ccc(Cl)cc3)ccc2O[C@@H]1CN(C)Cc1ccc(-c2ccccc2)cc1,-4.51%
20,C[C@H]1CN([C@@H](C)CO)C(=O)c2cccc(NC(=O)CCCCCC(=O)Nc3ccccc3N)c2O[C@@H]1CN(C)Cc1ccc(Oc2ccccc2)cc1,-22.4%
21,C[C@@H]1CCCCO[C@@H](CN(C)Cc2ccc(C(F)(F)F)cc2)[C@H](C)CN([C@@H](C)CO)C(=O)c2cc(NS(=O)(=O)c3ccccc3)ccc2O1,18%
22,O=C(Nc1cc(F)ccc1F)N1CC(=O)N2[C@@H](CO)[C@@H](c3ccc(C#CC4CCCCC4)cc3)[C@@H]2C1,-15.7%
23,C[C@@H]1CCCCO[C@@H](CN(C)Cc2ccc(C(F)(F)F)cc2)[C@H](C)CN([C@@H](C)CO)C(=O)c2cc(NS(=O)(=O)c3cccs3)ccc2O1,-23.6%
24,COc1cccc(-c2ccc3c(c2)[C@@H]2[C@@H](CCN2C(=O)c2ccccc2F)[C@H](CO)N3C)c1,-1.31%
25,Cc1ccc(S(=O)(=O)N(C)C[C@H]2OCCCC[C@@H](C)Oc3ccc(NS(=O)(=O)c4ccccc4)cc3C(=O)N([C@@H](C)CO)C[C@H]2C)cc1,-23.3%
26,C[C@H]1CN([C@@H](C)CO)S(=O)(=O)c2ccc(-c3cccc(F)c3)cc2O[C@@H]1CN(C)C(=O)Nc1cc(F)ccc1F,-33.1%
27,O=C(NCC[C@@H]1CC[C@@H](NC(=O)C2CC2)[C@@H](CO)O1)c1cc(Cl)cc(Cl)c1,-6.23%
28,COc1ccc(S(=O)(=O)N(C)C[C@H]2OCCCC[C@H](C)Oc3ccc(NS(=O)(=O)c4ccc(Cl)cc4)cc3C(=O)N([C@@H](C)CO)C[C@H]2C)cc1,10.7%
